Consider ten molecules from ChEMBL document CHEMBL4513143, “CO-ADD screening of University of Natural Resources and Life (Austria) compounds”.

Potency and affinity values are given separately.

In assay [1] the test system is Staphylococcus aureus. Particulars: Concentration 32 ug.mL-1; ASSAY_TEST Inhibition of Bacterial Growth; detection method Absorption (OD600); MEDIA CAMHB; plate type 384well; NBS; CORNING #3640; time 18 hr.
Assay [2] relates to Escherichia coli. Particulars: Concentration 32 ug.mL-1; ASSAY_TEST Inhibition of Bacterial Growth; detection method Absorption (OD600); MEDIA CAMHB; plate type 384well; NBS; CORNING #3640; time 18 hr.

As for `CCN(CC)CC.C[C@@H](CC1O[C@H]([C@@H](O)CO)[C@@H](O)[C@H](O)[C@@H]1O)OP(=O)(O)OC[C@H]1O[C@@H](n2cnc3c(N)ncnc32)[C@H](O)[C@@H]1O` (stereo not given in full), the Inhibition in assay [1] is listed as 27.76%; in assay [2] it was 16.43%.
The corresponding values for `OC[C@@H](O)[C@H]1OC(O)C[C@@H](O)[C@@H]1O` (stereo not given in full) are 21.66% and 15.99%.
Taken in the same sequence, the figures for `N.O=C(O)C1(O)C[C@@H](O)[C@H](O)[C@@H]([C@@H](O)CO)O1` (stereo not given in full) were 25.6% and 22.94%.
The corresponding values for `CCN(CC)CC.C[C@H](CC1O[C@H]([C@@H](O)CO)[C@@H](O)[C@H](O)[C@@H]1O)OP(=O)(O)O` (stereo not given in full) are 23.43% and 26.24%.
Take `CCN(CC)CC.C[C@@H](CC1O[C@H]([C@@H](O)CO)[C@@H](O)[C@H](O)[C@@H]1O)OP(=O)(O)O` (stereo not given in full): the Inhibition in assay [1] is given as 24.59%; in assay [2] it was 26.95%.
The corresponding values for `CCN(CC)CC.C[C@@H](CC1O[C@H]([C@H](O)CO)[C@@H](O)[C@H](O)[C@@H]1O)OP(=O)(O)OC[C@H]1O[C@@H](n2cnc3c(N)ncnc32)[C@H](O)[C@@H]1O` (stereo not given in full) are 27.38% and 10.57%.
Taken in the same sequence, the figures for `CCN(CC)CC.C[C@H](CC1O[C@H]([C@@H](O)CO)[C@@H](O)[C@H](O)[C@@H]1O)OP(=O)(O)OC[C@H]1O[C@@H](n2cnc3c(N)ncnc32)[C@H](O)[C@@H]1O` (stereo not given in full) were 25.31% and 11.12%.
The corresponding values for `CC(=O)CC1O[C@H]([C@@H](O)CO)[C@@H](O)[C@H](O)[C@@H]1O` (stereo not given in full) are 21.72% and 24.3%.
In the case of `CCN(CC)CC.C[C@H](CC1O[C@H]([C@H](O)CO)[C@@H](O)[C@H](O)[C@@H]1O)OP(=O)(O)OC[C@H]1O[C@@H](n2cnc3c(N)ncnc32)[C@H](O)[C@@H]1O` (stereo not given in full), the Inhibition in assay [1] is 30.75%; in assay [2], 16.06%.
The corresponding values for `CCN(CC)CC.O=P(O)(O)OC1C[C@@H](O)[C@H](O)[C@@H]([C@H](O)CO)O1` (stereo not given in full) are 23.92% and 21.41%.
